Screens deposited in PubChem by several laboratories.
APOBEC3G inh = inhibitors of human APOBEC3G DNA deaminase | Q9HC16 | recombinant A3G, ssDNA deamination FAM/TAMRA fluorescence | inhibition, % at 20 µM | actives 0.28% (n = 330,000);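 active means inhibition of at least 40% at 20 µM, with no more than 30% in the related APOBEC3A deaminase screen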;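 further: plate controls were DMSO wells with A3G for no effect and wells lacking A3G enzyme for full effect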
Target sequence (Q9HC16 whole entry, looked up): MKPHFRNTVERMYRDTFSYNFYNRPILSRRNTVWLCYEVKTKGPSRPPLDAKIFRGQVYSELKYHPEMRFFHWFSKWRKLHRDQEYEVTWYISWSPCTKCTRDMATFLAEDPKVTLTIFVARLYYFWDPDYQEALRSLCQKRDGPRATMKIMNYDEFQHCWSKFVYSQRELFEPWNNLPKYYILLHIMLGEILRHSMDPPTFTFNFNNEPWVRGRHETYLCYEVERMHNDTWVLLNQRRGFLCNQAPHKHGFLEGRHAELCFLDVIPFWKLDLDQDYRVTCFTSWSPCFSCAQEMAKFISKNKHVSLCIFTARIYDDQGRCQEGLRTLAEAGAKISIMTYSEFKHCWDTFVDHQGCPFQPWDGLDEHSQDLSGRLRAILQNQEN
Yeast superoxide = caloric restriction mimetics inhibiting age-related superoxide in yeast | S. cerevisiae aged cells, superoxide DHE fluorescence; stronger effect = lower value | superoxide response (% of plate mean), % at 10 µM | actives 0.18% (n = 330,000) | AID 2690;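 active means superoxide response under a set limit, about three screen SD below normal, cut at about 65% in these data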;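 further: yeast aged for seven days with compound at 30 °C before DHE staining; 100% = average MFI of all compound-treated wells on the plate with controls excluded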
M18AAP inhibitor = PfM18AAP enzyme inhibition; recombinant PfM18AAP, H-Glu-NHMec fluorogenic cleavage; actives 1.2% (n = 290,000); AID 1822; inhibition, % at 7.35 µM;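 active means inhibition above the campaign mean inhibition over all tested compounds plus 3 SD, cut at about 28% in these data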;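 further: 0% = plate median of test compound wells and 100% = 2 mM ZnCl2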
ALR H2O2 inh = inhibitors of human sulfhydryl oxidase ALR; P55789; purified ALR, DTT oxidation, H2O2 HRP-luminol luminescence; inhibition, % (concentration not given with the values); actives 3.8% (n = 290,000); AID 485317;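 active means mean replicate inhibition above about 79%, with every replicate also reaching it, limit read from the data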
CendR NRP1 mod = NRP-1/CendR interaction modulation; FAM-RPARPAR peptide binding to NRP-1, fluorescence polarization; inhibition, % at 25 µM; actives 0.85% (n = 360,000);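 active means inhibition or corrected inhibition above about 18%, plus a signal ratio from 0.5 to 1.5, limit read from the data, passing the limit was not always enough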
A3A deaminase = inhibitors of human APOBEC3A DNA deaminase; P31941; recombinant A3A, FAM/TAMRA ssDNA deamination fluorescence; inhibition, % at 20 µM; actives 0.41% (n = 330,000); AID 493011;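 active means at least 40% inhibition at 20 µM here, with at most 30% in a related deaminase screen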;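 further: plate controls were A3A with DMSO for no effect and wells lacking A3A enzyme for full effect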
Target sequence (P31941 whole entry, looked up): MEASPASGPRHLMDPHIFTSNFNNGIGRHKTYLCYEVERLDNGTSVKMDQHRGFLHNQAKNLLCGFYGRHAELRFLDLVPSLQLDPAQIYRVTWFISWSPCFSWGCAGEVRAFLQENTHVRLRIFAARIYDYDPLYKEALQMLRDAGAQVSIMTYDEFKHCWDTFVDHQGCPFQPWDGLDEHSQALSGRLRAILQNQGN
Numbers without * were called inactive; · = not tested or not shown. Compounds with a hit are over-represented: about 5.2% of the library has one in this group of screens.

SMILES | APOBEC3G inh | Yeast superoxide | M18AAP inhibitor | ALR H2O2 inh | CendR NRP1 mod | A3A deaminase
COc1cc(/C=N/NC(=O)c2ccncc2)ccc1OC(=O)c1ccccc1Cl | -5.4 | 117.2 | 4.8 | 61.3 | -3.4 | -1.6
Cc1ccc(C(=O)Nc2ccccc2C(=O)O)cc1S(=O)(=O)NCc1ccccc1 | -5.3 | 102.9 | -4.8 | 4.9 | 5.1 | -3.1
O=C(NNC(=O)c1cc(S(=O)(=O)N2CCOCC2)c(Cl)cc1Cl)c1ccccc1F | -2.9 | 113.4 | · | 41.9 | 17.2* | 2.0
Cc1ccc(-c2noc(-c3ccccc3C(=O)N3CCCC3)n2)cc1 | -3.4 | 97.3 | -8.1 | -1.0 | 4.4 | -2.8
O=C1CSC(=S)N1N=Cc1c(F)cccc1Cl | · | · | · | · | -13.8 | ·
CCCNC(=O)C1(C)CCN(Cc2cc(C(F)(F)F)ccc2Cl)C1 (stereo not drawn) | · | · | · | · | 21.9* | ·
CCCCC1=CC2=CC(=O)C(C)(OC(=O)CC)C(=O)C2=CN1c1ccc(OC)cc1 (stereo not drawn) | -2.7 | 98.2 | · | -9.8 | 23.9* | -1.9
COCCNC(=O)CCc1nc(-c2ccccc2)no1 | -6.4 | 102.2 | -0.7 | -10.0 | -5.6 | -3.0
Cc1ccc(NC(=O)C2CCCN2S(=O)(=O)c2cccc3cccnc23)cc1F (stereo not drawn) | -5.4 | 88.1 | -9.7 | 40.8 | -10.9 | -3.0
CCn1c(CCCc2ccc(OC)c(C)c2)n[nH]c1=S | -3.6 | 88.3 | 28.7* | 7.3 | -3.4 | -3.2
O=C(Cn1nnc(-c2ccccc2F)n1)OCC(=O)c1ccccc1 | -6.2 | 100.2 | 4.8 | 93.3* | 3.8 | -3.5
Cc1c(C(=O)N(C)C)c2cc(Cl)ccc2n1O | -7.8 | 83.7 | 9.9 | 97.7* | 5.7 | -2.6
Cc1ccc(-c2nc3cc(N)ccc3o2)cc1 | -1.0 | 110.7 | -0.3 | -8.1 | -23.6 | 0.0
CCOc1ccccc1N1C(=O)CC(N(O)c2ccccc2)C1=O (stereo not drawn) | -4.1 | 85.5 | -5.9 | 95.3* | 1.0 | 0.1
CCN1CCN(C2=C(NS(=O)(=O)c3ccccc3)C(=O)c3ccccc3C2=O)CC1 | -5.0 | 198.8 | 30.5* | -11.6 | 4.2 | -4.0
CCN(CC)c1ccc(C=Nc2cc(C)cc(C)c2)c(O)c1 | 1.7 | 104.6 | 8.4 | -5.2 | -9.1 | 0.8
COc1ccc(-c2cc3ccccc3n2CC(O)CN2CCOCC2)cc1 (stereo not drawn) | -3.3 | 98.0 | -1.6 | -4.2 | 5.7 | -3.0
O=C(NN=Cc1ccc(O)cc1)c1ccccc1NS(=O)(=O)c1cccs1 | -3.5 | 110.1 | · | 99.4* | 3.7 | -0.8
CCOC(=O)c1c(C)n(O)c2ccc(Cl)cc2c1=O | -5.7 | 96.0 | 4.9 | 3.8 | -1.8 | -1.2
CC(=O)N1CCN(C(=S)c2ccc([N+](=O)[O-])cc2)CC1 | -2.7 | 85.4 | -0.6 | -3.6 | 18.4* | -2.5
COc1cccc(CN(C)Cc2c(O)ccc3ccccc23)c1 | -6.2 | 123.8 | 27.1 | · | 1.6 | -2.2
CCn1c(C)cc2c(c1=O)C(c1ccncc1)C(C#N)=C(N)O2 (stereo not drawn) | -3.8 | 117.9 | 4.0 | 1.3 | -13.2 | -0.2
Nc1ccc(Sc2ccccc2CC(=O)O)cc1 | 3.2 | 103.4 | -4.0 | 98.9* | · | -1.0
NC(=O)c1c(NC(=O)c2cccs2)sc2c1CCCCCC2 | -4.9 | 86.4 | 5.4 | -8.9 | -8.2 | -4.0
COc1cccc(-c2nc(CCl)cs2)c1 | -0.6 | 102.1 | -4.3 | 99.1* | 8.6 | 0.6
SMILES | APOBEC3G inh | Yeast superoxide | M18AAP inhibitor | ALR H2O2 inh | CendR NRP1 mod | A3A deaminase
Fc1cccc(Cl)c1CNc1ccc(N2CCCC2)cc1 | 3.0 | 85.4 | -0.2 | 98.6* | 5.8 | -5.3
CC(C)(C)OC(=O)NCCCCCNC(=O)c1nc[nH]c1C(=O)N1CCN(c2ccccc2)CC1 | -1.8 | 128.8 | · | 32.4 | 22.3 | 5.5
CCCn1c(NCc2ccc3c(c2)OCO3)nc2ccccc21 | -5.4 | 120.9 | 1.4 | 96.5* | -0.5 | -5.9
O=C(O)CNC(=O)c1ccc(Sc2ccccc2)c([N+](=O)[O-])c1 | 16.1 | 89.3 | 1.3 | -4.9 | -5.5 | 7.8
O=C(Nc1ccc(Nc2ccccc2)cc1)C(Cl)(Cl)Cl | -2.2 | 92.5 | 3.3 | 95.0* | -10.2 | 3.2
Cc1ccc(NC(=O)CSCc2ccco2)cc1 | -4.9 | 92.8 | 0.4 | 98.9* | -1.9 | -1.3
COc1cc(SC)ccc1C(=O)N1CCCCCC1 | -4.5 | 107.7 | 2.7 | -0.9 | 2.7 | -7.7
CN(C)S(=O)(=O)c1cccc(NC(=S)Nc2cc(Cl)cc(Cl)c2)c1 | -1.2 | 109.2 | -7.9 | · | -4.3 | -0.2
Cc1nc(NCc2ccco2)c2c(C)c(C)sc2n1 | -4.9 | 87.3 | 8.4 | 97.4* | 4.1 | 0.4
CCN(CCCNC(=O)c1c(C)cc(=O)oc1C)c1cccc(C)c1 | -4.9 | 73.2 | 4.1 | 100.2* | 4.4 | -4.0
CC(C)NC(=O)c1onc(CSc2ccc(F)c(F)c2)c1C(=O)O | -3.8 | · | -4.8 | 1.6 | -12.0 | 3.0
COc1ccc(O)c(C(=O)c2cnc3nc4ccccc4n3c2)c1 | · | 91.9 | 5.2 | 37.1 | -33.8 | ·
Cc1cc(C)n2nc(SCc3cc(=O)oc4cc(O)ccc34)nc2n1 | 5.0 | 92.0 | -12.5 | -2.4 | · | 6.0
O=C(O)c1cccc2c1C(=O)c1ccc(-c3ccc(F)cc3OCc3ccccc3)cc1S2(=O)=O | 1.5 | 89.0 | · | 98.3* | -14.7 | 0.9
Cc1cccc(NC(=O)c2cc(S(=O)(=O)c3ccccc3)ccc2Cl)c1 | -4.1 | 111.9 | 0.6 | -8.1 | 34.1* | -3.1
O=C(CN1C(=O)NC2(CCCC2)C1=O)NCc1ccccc1 | -7.2 | 102.9 | · | 1.0 | 2.8 | -2.6
COc1ccccc1CNC(=O)C1CC2Cn3c(nc4cc5ccccc5cc43)C2N1C (stereo not drawn) | -9.9 | 97.8 | · | · | -1.8 | -4.4
Cc1cc(C(=O)Nc2c(F)cc(F)cc2Br)c(C)o1 | -0.6 | 100.0 | 4.0 | 96.5* | -4.5 | -1.3
O=C(COC(=O)c1ccccc1OCC(=O)Nc1ccc(Br)cc1)Nc1ccccc1 | -8.0 | 89.0 | 6.5 | 10.3 | 3.7 | 3.8
CCOc1ccc(Cn2ccnc2)cc1[N+](=O)[O-] | 1.3 | 117.3 | -1.1 | · | 2.0 | 1.5
CCN=c1scc(C)n1/N=C/c1cc(Br)c(O)c(OC)c1 | 4.2 | 112.6 | 35.3* | 86.6* | -9.3 | 2.6
CCN(CC)c1ccc(NC(=O)C2=CCN(S(=O)(=O)c3ccc(F)cc3)CC2)c(C)c1 | -2.7 | 104.1 | -0.8 | 86.7* | 11.7 | -5.0
COc1cccc(N2CCN(C(=O)c3ccc(CS(=O)c4ccc(Cl)cc4)o3)CC2)c1 (stereo not drawn) | -5.7 | 97.3 | -2.5 | 87.9* | -0.8 | -5.4
COC(=O)Nc1sc(C(=O)N(C)C)c(C)c1C(=O)OC | -6.9 | 113.8 | 1.1 | -4.0 | 24.0* | -2.9
Cc1ccc(N2C(N)=C(C#N)C(c3cccs3)C3=C2CC(C)(C)CC3=O)cc1 (stereo not drawn) | -8.5 | 106.8 | -3.3 | 9.8 | -6.7 | 1.7
